A selection: hits, their analogues and other compounds. The true share with any hit is near 6.3%.
MPTP block = mitochondrial permeability transition pore inhibitors, primary screen, biochemical, isolated mouse mitochondria, absorbance; AID 602449, 2012; Ca2+ swelling absorbance, 30 min; inhibition, % at 10 µM; 360,000 compounds, 1.4% hits;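 active = inhibition of 50% or more, scaled per plate between neutral and stimulator controls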
tim23-1 inh = growth inhibitors of tim23-1 mutant yeast, primary screen, luminescence, uHTS; 330,000 compounds, 1.3% hits; S. cerevisiae tim23-1 growth, BacTiter-Glo luminescence, 24 h; AID 463212, 2010; inhibition, % at 20 µM;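 active = growth inhibition of the mutant yeast at or above 50%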;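 also: temperature-sensitive mutant grown at 25 °C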
TIM10 inh = growth inhibitors of isogenic TIM10 control yeast, primary screen, counter-screen for tim10-1 yeast inhibitor project, luminescence, uHTS. S. cerevisiae TIM10 strain growth, BacTiter-Glo luminescence, 24 h. inhibition, % at 10 µM. 330,000 compounds, 1.4% hits;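 active = inhibition of 40% or more at the single tested concentration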;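 also: wild-type TIM10 isogenic control strain grown at permissive 25 °C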
Mdm2-MdmX inh = inhibitors of human Mdm2-MdmX association, primary screen, cell-based, luminescence, split luciferase, SaOS-2, uHTS | 330,000 compounds, 3% hits | inhibition, % at 8 µM | SaOS-2 split-luciferase Mdm2/MdmX complementation | Protein Mdm4 (Homo sapiens) + E3 ubiquitin-protein ligase Mdm2 (Homo sapiens), … | AID 485346, 2010;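 active = inhibition of at least 50% at 8 µM in the primary screen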
tim10-1 inh = growth inhibitors of tim10-1 mutant yeast, primary screen, luminescence, uHTS. S. cerevisiae tim10-1 ts strain growth, BacTiter-Glo, 24 h. inhibition, % at 20 µM. 330,000 compounds, 2.2% hits;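 active = inhibition of at least 40%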;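 also: mutant grown at 25 °C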
tim10 confirm = growth inhibitors of wild-type TIM10 yeast, confirmation, counter-screen for tim10-1 synthetic lethality project, single concentration, luminescence, S. cerevisiae. inhibition, % at 10 µM. 4,600 compounds, 63% hits. shares compounds with TIM10 inh. AID 463215, 2010. S. cerevisiae tim10 strain growth, BacTiter-Glo luminescence, 24 h;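 active = inhibition of yeast growth at or above a set limit in either of two replicates at 10 µM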; also: this counterscreen used the strain with wild-type TIM10
tim23-1 conf = tim23-1 mutant yeast growth inhibitors, confirmation, luminescence, single concentration; AID 463218, 2010; S. cerevisiae tim23-1 growth, BacTiter-Glo luminescence, 24 h; shares compounds with tim23-1 inh; 4,400 compounds, 83% hits; inhibition, % at 20 µM;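 active = inhibition above about 39% in either of two replicate wells at 20 µM, limit read from the data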;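 also: temperature-sensitive tim23-1 mutant grown at 25 °C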
Mdm2-MdmX conf = Mdm2-MdmX complex disruptors, retested hits, confirmation, luminescence, single concentration | shares compounds with Mdm2-MdmX inh | Mdm2-MdmX binding, luminescent assay | inhibition, % at 8 µM | 10,000 compounds, 55% hits | AID 489028, 2010; in the data active = inhibition above about 40%
Full FLuc ctr = full-length luciferase signal inhibition, confirmation, counter-screen for Mdm2/MdmX interaction inhibitor project, cell-based, single concentration, SaOS-2; AID 504607, 2011; SaOS-2 full-length luciferase counterscreen, luminescence; inhibition, % at 8 µM; shares compounds with Mdm2-MdmX inh; 6,200 compounds, 77% hits;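 active = mean inhibition at 8 µM reaching about 37%, which flags the compound as non-specific, limit read from the data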;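 also: p53-null SaOS-2 cells with luciferase driven by a doxycycline-inducible promoter; compound on cells about two nights before reading with doxycycline added after day one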
Rh123 counter = fluorescence retest of MPTP screen hits in isolated mitochondria, single concentration. shares compounds with MPTP block. membrane potential, Rhodamine 123 fluorescence. inhibition, % at 10 µM. 5,000 compounds, 78% hits. AID 624504, 2012; in the data active = inhibition above about 22%
Of the large screens only hits and unclear results are named; the others gave an inactive call (follow-up assays come after a bar, where shown).

CN1C(=O)C(=Cc2c(OCc3cnc(Cl)s3)ccc3ccccc23)C(=O)N(C)C1=O	tim23-1 inh 75.3, TIM10 inh 46.4 | tim10 confirm 52.9 | tim23-1 conf 81.4
Cc1[nH]c2ccc(OC(F)(F)F)cc2c1CCNCc1ccc(Cl)cc1	tim23-1 inh 65.6, Mdm2-MdmX inh 82.6 | tim23-1 conf inactive | Mdm2-MdmX conf 50.6 | Full FLuc ctr 47.6
Cc1ccc(OC(=O)N(C)C[C@@H]2OCc3cnnn3CCCC(=O)N([C@@H](C)CO)C[C@H]2C)cc1	none (no result: tim23-1 inh, TIM10 inh, Mdm2-MdmX inh, tim10-1 inh)
CN1C(=O)C(=Cc2ccccc2OS(=O)(=O)c2ccccc2)C(=O)N(C)C1=O	tim23-1 inh 76.5 | tim23-1 conf 73.0
COc1ccc(-n2c(/C=C/c3ccc4c(c3)OCO4)nc3ccccc3c2=O)cc1	tim23-1 inh 50.3 | tim23-1 conf 44.7
O=C(NCC1=C(c2cccc3ccccc23)C[C@@H]2CC[C@H]1N2Cc1ccco1)c1cccs1	none (no result: tim23-1 inh, TIM10 inh, Mdm2-MdmX inh, tim10-1 inh)
CCC1C2CC3C4N(C)c5ccccc5C45CC(C2C5O)N3C1O (stereo unspecified)	none (no result: tim23-1 inh, TIM10 inh, Mdm2-MdmX inh, tim10-1 inh)
Cc1cc(N=Nc2ccccc2C)ccc1N	tim23-1 inh 63.5 | tim23-1 conf inactive
N[C@@H](Cc1c[nH]c2ccccc12)c1nnc(SCc2ccc(Cl)cc2)o1	TIM10 inh 41.4 | tim10 confirm 39.6
O=C(O)C(O)(c1ccc(Cl)cc1)C1(O)CCCC1 (stereo unspecified)	none (no result: tim23-1 inh, TIM10 inh, Mdm2-MdmX inh, tim10-1 inh)
Oc1cc(Cl)ccc1Oc1ccc(Cl)cc1Cl	MPTP block 91.9, TIM10 inh 45.4, Mdm2-MdmX inh 66.4 | tim10 confirm 67.7 | Mdm2-MdmX conf inactive | Rh123 counter 98.9
O=C(NCC1=C(c2ccc3ccccc3c2)C[C@@H]2CC[C@H]1N2Cc1ccco1)c1nccs1	none (no result: tim23-1 inh, TIM10 inh, Mdm2-MdmX inh, tim10-1 inh)
COc1ccc(C(=O)OCC2CN2c2cccc([N+](=O)[O-])c2)cc1 (stereo unspecified)	none (no result: tim23-1 inh, TIM10 inh, Mdm2-MdmX inh, tim10-1 inh)
O=C1N[C@@H](Cc2ccccc2)C(=O)N2[C@H]1C[C@H]1c3ccccc3N(OOSc3ccccc3)[C@H]12	TIM10 inh 43.6 | tim10 confirm inactive
CN1C(=O)C(=Cc2ccccc2OCc2ccc(C(=O)O)cc2)C(=O)N(C)C1=O	none
CCCCn1nnnc1C(CCSC)N1CCC(n2c(=O)[nH]c3ccccc32)CC1 (stereo unspecified)	none (no result: tim23-1 inh, TIM10 inh, Mdm2-MdmX inh, tim10-1 inh)
Cc1oc(-c2ccccc2)nc1CN1C(=O)C(C)N=C(c2ccccc2F)c2cc(Cl)ccc21 (stereo unspecified)	tim23-1 inh 52.3 | tim23-1 conf 57.0
CC1C(=O)OC2CCN3CC4OC4(COC(=O)C(C)(O)C1(C)O)C23 (stereo unspecified)	none (no result: tim23-1 inh, TIM10 inh, Mdm2-MdmX inh, tim10-1 inh)
CCCc1nc2ccccc2c(=O)n1-c1cccc(OC)c1	tim23-1 inh 83.1 | tim23-1 conf inactive
CCC(C)C1NC(=O)C(NC(=O)C(CC(C)C)N(C)C(=O)C2CCCN2C(=O)C(C)O)C(C)OC(=O)C(Cc2ccc(OC)cc2)N(C)C(=O)C2CCCN2C(=O)C(CC(C)C)NC(=O)[C@H](C)C(=O)[C@H](C(C)C)OC(=O)CC1O (stereo partly specified)	none (no result: tim23-1 inh, TIM10 inh, Mdm2-MdmX inh, tim10-1 inh)
CC12CCC3c4ccc(OC(=O)N(CCCl)CCCl)cc4CCC3C1CCC2O (stereo unspecified)	none (no result: tim23-1 inh, TIM10 inh, Mdm2-MdmX inh, tim10-1 inh)

High-throughput results as filed in PubChem BioAssay.
